# Test results taken from the supplement of paper PMC6555819.
# Key:
# Assay in all cases: PBM binding z-score (relative to random genomic background probes); higher = stronger binding; sequences stand for … in GC…GCGATTGACAGCGTAGAATGAAGG
# [1] = system: FXR:RXRa (NR concentration 270 nM, RXRa partner concentration 90 nM)
# In short: (§1)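 Custom Agilent 4×180K protein-binding microarrays carried double-stranded probes, each with a 34-nt variable region. These regions held direct-repeat seeds, single-nucleotide variants, half-site ablations and random human genomic background sequences. Ligand-free nuclear receptor dimers were incubated on the arrays for 1 h, antibodies against each partner (one per run) detected binding, and scanned fluorescence was regression-normalized. Binding z-scores take the random background probes as reference.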
# [2] = system: LXRa:RXRa (NR concentration 270 nM, RXRa partner concentration 90 nM)
# In short: as §1
# [3] = system: LXRa homodimer (NR concentration 270 nM)
# In short: as §1
# [4] = system: LXRb:RXRa (NR concentration 270 nM, RXRa partner concentration 90 nM)
# In short: as §1
# [5] = system: LXRb homodimer (NR concentration 270 nM)
# In short: as §1
# [6] = system: PPARa:RXRa (NR concentration 270 nM, RXRa partner concentration 90 nM)
# In short: as §1
# [7] = system: PPARg:RXRa (NR concentration 180 nM, RXRa partner concentration 90 nM)
# In short: as §1
# [8] = system: PPARg:RXRa 270nM:90nM, anti-RXR (NR concentration 270 nM, RXRa partner concentration 90 nM)
# In short: as §1
# [9] = system: PPARg:RXRa 30nM:10nM, anti-RXR (NR concentration 30 nM, RXRa partner concentration 10 nM)
# In short: as §1
# [10] = system: PPARg:RXRa 90nM:30nM, anti-RXR (NR concentration 90 nM, RXRa partner concentration 30 nM)
# In short: as §1
# [11] = system: PPARg:RXRa DBDmut IVT, anti-RXR (DBD mutation: RXRa K156A/R161A, NR concentration 270 nM, RXRa partner concentration 90 nM)
# In short: as §1
# [12] = system: PPARg:RXRa IVT, anti-PPARg (NR concentration 270 nM, RXRa partner concentration 90 nM)
# In short: as §1
# [13] = system: PPARg DBDmut:RXRa IVT, anti-PPARg (DBD mutation: PPARg1 K132A/R137A, NR concentration 270 nM, RXRa partner concentration 90 nM)
# In short: as §1
# [14] = system: PPARg DBDmut IVT, anti-PPARg (DBD mutation: PPARg1 K132A/R137A, NR concentration 270 nM)
# In short: as §1
# [15] = system: PPARg homodimer (NR concentration 180 nM)
# In short: as §1
# [16] = system: PXR:RXRa (NR concentration 270 nM, RXRa partner concentration 90 nM)
# In short: as §1
# [17] = system: PXR homodimer (NR concentration 270 nM)
# In short: as §1
# [18] = system: RARa:RXR (NR concentration 270 nM, RXRa partner concentration 90 nM)
# In short: as §1
# [19] = system: RARa homodimer (NR concentration 270 nM)
# In short: as §1
# [20] = system: RARb:RXRa (NR concentration 270 nM, RXRa partner concentration 90 nM)
# In short: as §1
Sequence,PBM binding z-score [1],PBM binding z-score [2],PBM binding z-score [3],PBM binding z-score [4],PBM binding z-score [5],PBM binding z-score [6],PBM binding z-score [7],PBM binding z-score [8],PBM binding z-score [9],PBM binding z-score [10],PBM binding z-score [11],PBM binding z-score [12],PBM binding z-score [13],PBM binding z-score [14],PBM binding z-score [15],PBM binding z-score [16],PBM binding z-score [17],PBM binding z-score [18],PBM binding z-score [19],PBM binding z-score [20]
AGAACCAGGGCAATGAGTTGATAGCACGGGTGGC,-0.133,-0.319,-0.429,-0.657,-0.564,0.717,1.19,0.451,-0.539,0.047,2.95,2.68,0.333,-0.225,-0.0189,0.171,0.97,-0.324,-0.0861,0.985
GTACCAAGGTGAATAGGTCATTGATGAGTAGGCG,2.6,2.66,1.28,2.14,-0.295,3.87,3.39,3.52,1.55,2.85,3.17,4.04,0.503,0.284,4.15,2.62,0.883,4.41,1.5,3.56
TCTTGTAGATAAAGCAGGTTAAGAAAGCCTGAGT,0.606,0.66,-0.172,0.585,-0.647,1.06,-0.166,1.54,2.82,2.17,1.9,0.689,-0.607,0.523,0.35,0.561,0.376,0.708,0.783,0.2
CCTTACGGGTCACGAGGTTATATCACGACGAGCG,7.05,4.73,0.668,4.12,-0.0743,6.05,7.17,6.76,3.62,5.46,4.44,5.64,1.38,0.342,2.85,4.59,0.517,5.8,0.866,4.5
AATACAGGGTCATCGAAGGCCAGAGTACGCACAG,6.84,6.3,1.75,4.59,1.53,5.67,6.5,6.11,2.56,4.66,2.6,4.19,1.28,0.988,2.16,5.22,0.967,4.45,0.641,4.32
TCTACTTGGTCAAAGGTCACACACTCGAAATGCG,6.58,5.85,4.37,5.9,2.26,6.72,11.9,9.98,10.5,11,3.83,6.58,2.43,3.34,4.9,6.09,1.84,7.73,4.11,5.29
CCTACTGGGCCAGAAAGGTCATTGATGCCGATAA,3.9,4.7,3.35,4.16,0.28,4.76,2.59,3.87,1.21,2.91,2.56,3.3,-0.848,-1.13,2.14,4.76,2.21,5.01,1.75,3.73
ACAGACAGGTGAGGAAGGTAACTCAGGCTATCAT,0.118,-0.0457,-0.223,0.105,-0.143,0.173,0.575,-0.276,0.0158,-0.414,0.129,0.785,0.395,-0.587,-0.277,-0.058,-0.158,0.108,0.0819,0.494
GCTAGCAGGCCATTTGGGTCACTCACTGACGGGC,0.237,-0.137,-0.55,-0.212,-0.64,1.16,0.358,0.596,-0.357,0.202,2.26,2.51,-1.21,-1.1,0.122,0.354,-0.0107,0.762,-0.483,1.45
CGTCCAAGGTCATAGGAGGTCAGTGCAGACAGAT,7.64,7.34,5.11,6.24,1.16,5.7,5.88,5.67,2.19,4.56,3.55,4.57,0.589,1.49,4.86,6.81,4.62,6.21,2.75,5.33
TCGAGCAGGTTAGGGGCATTCAGAATGGCGTCGA,0.0413,0.102,-0.285,0.523,-0.591,0.89,-0.117,0.183,0.0683,0.228,0.212,-0.145,-1.03,-1.48,0.0489,0.241,-0.0165,0.385,-0.605,1.11
CGTCCAAGGTCATAGGACGTCAGTGAAGACAGAT,7.14,5.2,0.696,3.88,0.284,5.43,4.73,5.14,1.6,3.51,2.61,3.41,0.547,0.692,1.99,4.09,1.1,4.61,1.29,4.77
ATCGAAAGGTCGACGAGGTGAGTATACACCGTTT,4.62,3.32,-0.0538,2.73,0.533,4.52,2.85,3.18,1.02,2.34,0.442,1.82,0.853,1.45,1.32,3.15,0.642,4.09,1.19,3.73
CCGACTGGGGCAAACGTTACCATACTCAGTACGA,-0.264,-0.168,-0.00869,-0.27,-0.682,1.61,3.62,4.48,2.27,4.25,5.15,3.9,-0.175,-0.646,0.256,-0.42,-0.33,-0.168,-0.437,0.494
TTACCAAGGCGAAGGTCGTTGATCCCTCTGTAGA,1.8,1.55,-0.229,1.43,-0.992,2.44,3.98,5.81,3.02,5.86,0.0514,1.72,-0.587,-0.677,1.25,1.16,0.0255,1.26,-0.525,0.787
